Experimental data from PubChem BioAssay (EPA / NIEHS).
Where “and” joins values, the source holds several entries; their conditions need not be identical. Equal entries are not always repeated. More than one record can exist for a structure, and the calls need not agree. Calls of active or inactive are those of the source. How the source made its calls: active means hit-call score of the fitted dose curve at least 0.9, where 1 is the maximum; inactive means score below 0.9.

Assay: BSK_3C_SRB: Viability Assessment in the BioMAP Diversity Plus: 3C Assay (AID 2283023);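 further: fitted both ways against DMSO so a hit may be signal rise or drop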
Conditions: primary human endothelial cells (HUVEC)
Method: BSK_3C is a cell-based, multiplexed-readout assay that uses umbilical vein endothelium, a human vascular primary cell, with measurements taken at 24 hours after chemical dosing in a 96-well plate.BSK_3C_SRB is an assay component measured in the BSK_3C assay. It measures 0.1% sulforhodamine related to cell death using Sulforhodamine staining technology.Data from the assay component BSK_3C_SRB was analyzed into 1 assay endpoint. This assay endpoint, BSK_3C_SRB, was analyzed with bidirectional fitting relative to DMSO as the negative control and baseline of activity. Using a type of viability reporter, gain or loss-of-signal activity can be used to understand changes in the signaling. Furthermore, this assay endpoint can be referred to as a primary readout, because this assay has produced multiple assay endpoints where this one serves a signaling function. To generalize the intended target to other relatable targets, this assay endpoint is annotated to the cell morphology intended target family, where the subfamily is cell conformation.
The levels of cell surface (or secreted, indicated by the prefix "s") biomarker endpoints were measured by ELISA. Overt cytotoxicity to cells in confluent adherent cultures (all systems other than the BT system) was assessed by measuring total protein levels using sulforhodamine B (SRB) staining in parallel cultures at the time of biomarker measurements, indicated as SRB endpoints. For proliferation assays for adherent cell types, individual cell types are cultured at sub-confluence and relative cell numbers quantified by SRB staining at time points optimized for each system (48 h: 3C and CASM3C systems; 72 h: BT and HDF3CGF systems; 96 h: SAg system). SRB was performed by staining cells with 0.1% SRB after fixation with 10% TCA and reading wells at 560 nm.Viability and proliferation of PBMC (T cells) was quantified by Alamar Blue reduction for the SAg and BT systems. For PBMC viability (referred to as PBMC Cytotoxicity within the assay endpoint names), cells were plated (75,000/well in a 96-well plate) and then chemical samples added for 1 h before addition of activators, SEB and TSST-1 (20 ng/mL final concentration each). Cells were incubated for 90 h. Then, Alamar Blue (20 uL/well) (Invitrogen, Cat DAL1100) was added for 6 h, and the plates were read with a fluorescence microplate reader at 546/580 nm (excitation/emission). For PBMC proliferation, cells were plated and activated as above but incubated for only 16 h prior to addition of Alamar Blue. Plates were read after 6 h.

| SMILES | AC50 | outcome |
| --- | --- | --- |
| Cc1ccc(S(=O)(=O)OCC(F)(F)C(F)(F)C(F)(F)C(F)(F)C(F)(F)C(F)F)cc1 | 45.5 µM (active) and 38.1 µM (active) |  |
| CCCCCCOC(=O)c1ccccc1O | 39.5 µM (active) and 43.2 µM (active) |  |
| O=S(=O)(O)C(F)(F)C(F)(F)C(F)(F)C(F)(F)C(F)(F)C(F)(F)C(F)(F)F |  | inactive |
| C=CC(=O)OCC(F)(F)C(F)(F)C(F)(F)C(F)(F)C(F)(F)C(F)(F)C(F)(F)F |  | inactive |
| O=C(O)C(F)(F)C(F)(F)OC(F)(F)F |  | inactive |
| C=C(C)C(=O)OCC(F)(F)C(F)(F)C(F)(F)F |  | inactive |
| O=C(O)C(F)(OC(F)(F)C(F)(OC(F)(F)C(F)(F)C(F)(F)F)C(F)(F)F)C(F)(F)F (stereo not given) |  | inactive |
| C#C[C@]1(O)CC[C@H]2[C@@H]3CCc4cc(OC)ccc4[C@H]3CC[C@@]21C |  | inactive |
| OCC(F)(F)C(F)(F)C(F)(F)C(F)F |  | inactive |
| CC(C)(C)C(=O)CC(=O)C(F)(F)C(F)(F)C(F)(F)F | 48.3 µM (active) | inactive |
| O=C(O)C(F)(F)C(F)(F)C(F)F |  | inactive |
| OCC(F)(F)C(F)(F)C(F)(F)C(F)(F)C(F)(F)C(F)(F)F | 58.5 µM (active) | inactive |
| N=C(N)C(F)(F)C(F)(F)C(F)(F)C(F)(F)C(F)(F)C(F)(F)C(F)(F)F | 54.9 µM (active) | inactive |
| O=P(O)(O)OCCC(F)(F)C(F)(F)C(F)(F)C(F)(F)C(F)(F)C(F)(F)F |  | inactive |
| COC(=O)CCC(F)(F)C(F)(F)C(F)(F)C(F)(F)F |  | inactive |
| FC(F)(I)C(F)(F)C(F)(F)C(F)(F)I | 55 µM (active) and 51 µM (active) and 51.9 µM (active) |  |
| NC(=O)C(F)(F)C(F)(F)C(F)(F)C(F)(F)F |  | inactive |
| O=C(O)C=C(C(F)(F)F)C(F)(F)F |  | inactive |
| C=CC(F)(F)C(F)(F)C(F)(F)C(F)(F)C(F)(F)C(F)(F)C(F)(F)C(F)(F)F |  | inactive |

| SMILES | AC50 | outcome |
| --- | --- | --- |
| O=S(=O)(OCC(F)F)C(F)(F)F |  | inactive |
| FC(F)(F)C(F)(F)C(F)(F)C(F)(F)CCI |  | inactive |
| O=C(O)C(F)(F)C(F)(F)C(F)(F)C(F)(F)F |  | inactive |
| OCCCC(F)(F)C(F)(F)C(F)(F)F |  | inactive |
| FC(F)(F)C(F)(F)C(F)(F)C(F)(F)C(F)(F)C(F)(F)CC1CO1 (stereo not given) |  | inactive |
| O=C(O)C(F)(F)C(F)(F)C(F)(F)C(F)(F)C(F)(F)C(F)(F)C(F)(F)C(F)(F)C(F)(F)C(F)(F)C(F)(F)C(F)(F)C(F)(F)F |  | inactive |
| C=C(C)C(=O)OCC(F)(F)C(F)(F)C(F)(F)C(F)(F)C(F)(F)C(F)(F)C(F)(F)F |  | inactive |
| C=CC/C=C/C/C=C/C/C=C/C |  | inactive |
| O=C(Cl)C(F)(F)C(F)(F)C(F)(F)C(F)(F)C(F)(F)C(F)(F)C(F)(F)C(F)(F)F | 45 µM (active) and 50.8 µM (active) and 49.9 µM (active) |  |
| CCCCCCCCC(F)(F)C(F)(F)C(F)(F)C(F)(F)C(F)(F)C(F)(F)F |  | inactive |
| O=C(O)C(F)(F)C(F)(F)C(F)(F)F |  | inactive |
| O=C(O)C(F)(F)C(F)(F)C(F)(F)C(F)(F)C(F)(F)C(F)(F)C(F)(F)C(F)(F)C(F)(F)C(F)(F)C(F)(F)C(F)(F)F |  | inactive |
| O=C(O)C(F)(OC(F)(F)C(F)(OC(F)(F)C(F)(OC(F)(F)C(F)(F)C(F)(F)F)C(F)(F)F)C(F)(F)F)C(F)(F)F (stereo not given) |  | inactive |
| O[Si](c1ccccc1)(c1ccccc1)c1ccccc1 | 28.9 µM (active) |  |
| O=C(CC(=O)C(F)(F)C(F)(F)F)C(F)(F)F |  | inactive |
| FC(F)(Br)C(F)(F)C(F)(F)C(F)(F)C(F)(F)C(F)(F)Br |  | inactive |
| O=C(O)C(F)(F)C(F)(F)F |  | inactive |
| CCCCNc1ccccc1 |  | inactive |
